Measurements from PubChem BioAssay (Tox21).
Records with an inconclusive call do not appear. Calls of active or inactive are those of the source. Unless noted, calls follow the shape of the full dose curve.

Experiments:
[1] = qHTS assay to identify small molecule antagonists of the estrogen receptor beta (ER-beta) signaling pathway - cell viability counter screen (AID 1259382; active = well fitted curve in the direction sought with a large enough effect in the repeat runs; an effect the other way counts as inactive or inconclusive;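 also: HEK293T cells carrying ER-beta-UAS-bla reporter stimulated with estradiol; series mostly up to about 92 µM; nearly all actives have a fitted effect of over 55% in size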)
Summary of the method: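 ER-beta-UAS-bla HEK293T cells (2,000/well, 2% charcoal-stripped FBS) were pre-incubated 6 hr at 37C, then given compound plus 1nM final 17-beta-estradiol for 16 hr. Viability was read in the same wells by CellTiter-Glo luminescence after 30 min at room temperature.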

[2] = target: Estrogen receptor (Homo sapiens) (UniProt P03372); experiment: qHTS assay to identify small molecule agonists of the estrogen receptor alpha (ER-alpha) signaling pathway in the presence of an antagonist (AID 1259383); also: top concentration of the series differs between compounds; nearly all actives have a fitted effect of over 15% in size
Summary of the method: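 VM7Luc4E2 cells (endogenous full-length ER-alpha, 4×ERE-luciferase) were precultured 5 days in phenol red-free medium with 10% charcoal-stripped FBS, given 10.0nM ICI-182,780 (final), then treated with compounds at 15 concentrations for 22hr at 37C; luminescence read with ONE-Glo.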

[3] = qHTS assay to identify small molecule agonists or antagonists of the thyroid stimulating hormone receptor (TSHR) signaling pathway - wild type cell line counter screen (AID 1259384)
Summary of the method: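 Wild-type HEK293 cells were plated 18 h at 37 C/5% CO2, pin-dosed with compound plus Ro20-1724 medium, held 30 min at room temperature, then given cAMP-d2 and anti-cAMP-cryptate; fluorescence was read after 1 h. Fifteen concentrations, triplicate.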

[4] = target: Thyrotropin receptor (Homo sapiens) (UniProt P16473); experiment: qHTS assay to identify small molecule antagonists of the thyroid stimulating hormone receptor (TSHR) signaling pathway (AID 1259385); also: nearly all actives have a fitted effect of over 20% in size
Summary of the method: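 TSHR-HEK293 cells were plated and held 18 h at 37C/5% CO2, then given compound plus Ro20-1724 and stimulated with TSH at 1.5 ng/mL final. After 30 min at room temperature, cAMP was detected with cAMP-d2/anti-cAMP-cryptate (1 h) by fluorescence.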

[5] = qHTS assay to identify small molecule agonists of the estrogen receptor alpha (ER-alpha) signaling pathway in the presence of an antagonist - cell viability counter screen (AID 1259386; active = well fitted curve in the direction sought with a large enough effect in the repeat runs; an effect the other way counts as inactive or inconclusive;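 also: series mostly up to about 92 µM; cells exposed to compounds for 22 h at 37 °C before the viability read; nearly all actives have a fitted effect of over 30% in size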)
Summary of the method: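 VM7Luc4E2 cells (endogenous full-length ER-alpha, 4×ERE-luciferase) were held 5 days in phenol red-free medium with 10% charcoal-stripped FBS, plated, then given 10.0nM ICI-182,780 and compounds at 15 concentrations for 22hr at 37C; viability read by CellTiter-Fluor fluorescence.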

[6] = target: Progesterone receptor (Homo sapiens) (UniProt P06401); experiment: qHTS assay to identify small molecule agonists of the progesterone receptor (PR) signaling pathway (AID 1346784); also: nearly all actives have a fitted effect of over 30% in size
Summary of the method: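 Agonist mode, quantitative HTS format in a HEK 293T line expressing a UAS-controlled beta-lactamase reporter; 16 hr compound exposure at 37C in 2% charcoal-stripped FBS, then LiveBLAzer B/G FRET fluorescence.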

[7] = target: Progesterone receptor (Homo sapiens) (UniProt P06401); experiment: qHTS assay to identify small molecule antagonists of the progesterone receptor (PR) signaling pathway (AID 1346795; active = well fitted inhibition curve with a large enough effect in the signal ratio in the repeat runs, not every such curve was filed as active; the % refers to the signal ratio)
Summary of the method: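 HEK293T PR-UAS-bla reporter cells in charcoal-stripped serum (2%) received compound after a 6 hr settling period, followed by R5020 agonist at 1 nM final; 16 hr incubation preceded the FRET substrate step and fluorescence measurement.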

[8] = qHTS assay to identify small molecule antagonists of the progesterone receptor (PR) signaling pathway - cell viability counter screen (AID 1346798; active = well fitted curve in the direction sought with a large enough effect in the repeat runs; an effect the other way counts as inactive or inconclusive; also: series mostly up to about 92 µM; nearly all actives have a fitted effect of over 50% in size)
Summary of the method: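 Same-well multiplex: after 16 hr at 37C with compound and R5020 stimulation, HEK293T cells carrying a UAS-bla reporter received LiveBLAzer substrate (2 hr RT), then CellTiter-Glo (30 min RT) for luminescent viability.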

[9] = qHTS assay to identify small molecule agonists of the progesterone receptor (PR) signaling pathway - cell viability counter screen (AID 1346799); also: nearly all actives have a fitted effect of over 45% in size
Summary of the method: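 Counter screen for cytotoxicity: compound-treated PR-UAS-bla HEK293T cells (16 hr, 37C, 5% CO2) were assayed with CellTiter-Glo, luminescence measured after 30 min at room temperature.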

Measured: Potency

Thyrotropin receptor (Homo sapiens), sequence (P16473 whole entry, looked up): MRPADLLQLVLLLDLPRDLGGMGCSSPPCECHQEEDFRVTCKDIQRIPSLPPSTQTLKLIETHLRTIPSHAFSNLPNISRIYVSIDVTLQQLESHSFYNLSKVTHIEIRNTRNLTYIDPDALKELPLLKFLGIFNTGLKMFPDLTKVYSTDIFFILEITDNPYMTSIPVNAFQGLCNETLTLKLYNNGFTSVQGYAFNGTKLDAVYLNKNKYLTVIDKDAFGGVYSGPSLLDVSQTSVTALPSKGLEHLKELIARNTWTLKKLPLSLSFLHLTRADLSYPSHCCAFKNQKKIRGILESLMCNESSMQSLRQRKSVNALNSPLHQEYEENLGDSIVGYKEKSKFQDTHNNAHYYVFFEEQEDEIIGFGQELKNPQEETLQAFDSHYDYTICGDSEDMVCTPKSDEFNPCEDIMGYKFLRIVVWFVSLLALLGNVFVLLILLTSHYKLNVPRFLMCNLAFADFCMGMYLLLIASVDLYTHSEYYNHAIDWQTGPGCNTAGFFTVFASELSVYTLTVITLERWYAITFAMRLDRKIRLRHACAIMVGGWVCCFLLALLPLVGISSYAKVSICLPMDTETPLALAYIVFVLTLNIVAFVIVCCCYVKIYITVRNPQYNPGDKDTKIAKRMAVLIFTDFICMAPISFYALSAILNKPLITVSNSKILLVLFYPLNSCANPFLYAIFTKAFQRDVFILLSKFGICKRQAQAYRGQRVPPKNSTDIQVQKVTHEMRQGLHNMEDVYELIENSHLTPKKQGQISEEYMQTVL
Progesterone receptor (Homo sapiens), sequence (P06401 whole entry, looked up): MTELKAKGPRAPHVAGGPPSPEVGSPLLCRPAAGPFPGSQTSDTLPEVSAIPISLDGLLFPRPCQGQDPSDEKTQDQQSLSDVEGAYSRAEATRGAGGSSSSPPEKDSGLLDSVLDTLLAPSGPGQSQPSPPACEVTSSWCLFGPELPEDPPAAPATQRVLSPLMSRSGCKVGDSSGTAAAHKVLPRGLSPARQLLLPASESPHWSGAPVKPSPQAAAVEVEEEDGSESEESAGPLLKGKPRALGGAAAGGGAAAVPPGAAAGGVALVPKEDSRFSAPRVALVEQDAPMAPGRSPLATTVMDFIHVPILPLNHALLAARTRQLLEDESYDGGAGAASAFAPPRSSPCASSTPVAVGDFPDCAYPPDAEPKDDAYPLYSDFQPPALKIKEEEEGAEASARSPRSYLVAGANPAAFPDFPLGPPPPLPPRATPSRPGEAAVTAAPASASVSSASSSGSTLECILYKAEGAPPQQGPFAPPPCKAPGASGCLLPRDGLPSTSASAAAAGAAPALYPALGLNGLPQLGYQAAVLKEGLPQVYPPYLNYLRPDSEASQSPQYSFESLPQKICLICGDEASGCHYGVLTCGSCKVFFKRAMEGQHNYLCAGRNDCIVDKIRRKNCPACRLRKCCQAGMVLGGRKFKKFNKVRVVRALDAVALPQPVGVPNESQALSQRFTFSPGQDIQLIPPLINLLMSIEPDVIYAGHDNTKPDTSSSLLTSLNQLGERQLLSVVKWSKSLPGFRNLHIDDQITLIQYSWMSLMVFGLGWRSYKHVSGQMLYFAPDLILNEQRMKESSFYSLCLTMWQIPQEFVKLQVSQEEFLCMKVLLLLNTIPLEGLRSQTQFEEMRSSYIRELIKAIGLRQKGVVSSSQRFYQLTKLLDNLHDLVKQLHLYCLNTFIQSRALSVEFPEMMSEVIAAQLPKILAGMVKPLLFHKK
Estrogen receptor (Homo sapiens), sequence (P03372 whole entry, looked up): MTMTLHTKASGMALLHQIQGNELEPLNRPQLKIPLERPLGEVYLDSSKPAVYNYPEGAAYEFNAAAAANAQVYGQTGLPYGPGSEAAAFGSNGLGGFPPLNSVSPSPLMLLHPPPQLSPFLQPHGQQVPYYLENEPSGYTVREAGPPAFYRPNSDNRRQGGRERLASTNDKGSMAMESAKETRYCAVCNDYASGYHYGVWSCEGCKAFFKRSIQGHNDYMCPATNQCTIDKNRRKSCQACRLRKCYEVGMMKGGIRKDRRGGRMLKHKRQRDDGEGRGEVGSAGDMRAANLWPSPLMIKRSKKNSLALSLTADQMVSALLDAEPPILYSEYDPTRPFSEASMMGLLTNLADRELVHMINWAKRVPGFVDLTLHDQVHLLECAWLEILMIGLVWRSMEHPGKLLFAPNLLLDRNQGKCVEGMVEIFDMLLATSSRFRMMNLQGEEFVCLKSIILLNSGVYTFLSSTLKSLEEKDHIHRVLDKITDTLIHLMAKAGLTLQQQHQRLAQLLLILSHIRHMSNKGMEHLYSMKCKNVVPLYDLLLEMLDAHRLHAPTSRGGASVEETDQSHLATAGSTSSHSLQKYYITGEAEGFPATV

CCOc1cccc(N)c1
inactive: all assays above

CC/C=C\CCOC(=O)c1ccccc1O
inactive: all assays above

CCC/C=C(\C=O)CC
inactive: all assays above

Cc1ccccc1C(N)=O
inactive: all assays above

CCCCCCCCCCOC(C)=O
inactive: all assays above

COc1cc2c(cc1OC)CN(C(=O)[C@H](C)N[C@@H](CCc1ccccc1)C(=O)O)[C@H](C(=O)O)C2
inactive: all assays above

O=C(CN1CCNCC1)NC1CCCCC1
inactive: all assays above

COC(=O)CCCCC(=O)O
inactive: all assays above

COP(=O)(O)OP(=O)(O)OC
inactive: all assays above

O=C(O)[C@H](O)c1ccccc1
inactive: all assays above

CC1OCCC1=O (stereo not drawn)
inactive: all assays above

CC1(C)O[C@H]2CC(=O)OC[C@]23[C@H]2CC[C@@]4(C)[C@H](c5ccoc5)OC(=O)[C@H]5O[C@]54[C@]2(C)C(=O)C[C@@H]13
inactive: all assays above

CC12CCC(C1)C(C)(C)C2O (stereo not drawn)
inactive: all assays above

CC1CC(=O)CC(C)(C)C1 (stereo not drawn)
inactive: all assays above

CC1(C)Cc2cccc(N)c2O1
inactive: all assays above

CCCCOCCOC(=O)COc1ccc(Cl)cc1Cl
inactive: all assays above

COc1nc(N)nc2nc[nH]c12
inactive: all assays above

CCCc1ccc(O)cc1
inactive: all assays above

CC1(C)[C@H]2CC[C@](C)(C2)[C@H]1O
inactive: all assays above

O=C(O)c1cc2ccccc2nc1C(=O)O
inactive: all assays above

NCC1(Cc2noc(=O)[nH]2)CCCCC1
inactive: all assays above

C/C(=C1\CCOC(=O)S1)N(C=O)Cc1cnc(C)nc1N
inactive: all assays above

CCCC(CC)c1ccccc1 (stereo not drawn)
inactive: all assays above

COC(=O)/C=C\C(=O)O
inactive: all assays above

CCC(C)C(=O)OCCc1ccccc1 (stereo not drawn)
inactive: all assays above

O=C(Cn1ccnc1[N+](=O)[O-])NCc1ccccc1
inactive: all assays above

CC(=O)Nc1ccc(OC(=O)c2ccccc2OC(C)=O)cc1
inactive: all assays above
